High-throughput results deposited in PubChem BioAssay by several laboratories.
In the library only some 3.4% were active in any assay of this set; here they are far more common.
sPLA2-III inh: Blocks human group III sPLA2 activity. Q9NZ20. AID 743126. inhibition, % at 12.2 µM. QFRET BODIPY PC-A2 liposome hydrolysis, fluorescence. 370,000 tested, 0.56% active;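 active means inhibition above mean plus 3 SD of compounds lying within the high and low control bounds, cut at about 19% in these data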
Target sequence (Q9NZ20 whole entry, looked up): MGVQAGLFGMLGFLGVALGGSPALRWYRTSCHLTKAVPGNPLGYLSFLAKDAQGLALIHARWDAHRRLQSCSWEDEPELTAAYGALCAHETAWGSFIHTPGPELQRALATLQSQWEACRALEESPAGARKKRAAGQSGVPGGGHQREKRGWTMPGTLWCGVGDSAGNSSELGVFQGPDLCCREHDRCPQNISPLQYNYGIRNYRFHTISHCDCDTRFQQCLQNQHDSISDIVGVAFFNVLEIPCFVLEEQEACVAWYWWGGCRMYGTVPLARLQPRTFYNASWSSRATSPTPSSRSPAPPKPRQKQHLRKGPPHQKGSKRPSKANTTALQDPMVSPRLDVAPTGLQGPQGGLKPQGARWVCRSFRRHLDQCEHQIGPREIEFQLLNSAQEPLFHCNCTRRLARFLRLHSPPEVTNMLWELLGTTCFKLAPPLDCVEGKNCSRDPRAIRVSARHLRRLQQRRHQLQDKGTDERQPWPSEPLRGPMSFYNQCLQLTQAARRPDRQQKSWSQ
ADAM17 inh: inhibits human ADAM17; P78536; recombinant ADAM17, EDANS/DABCYL FRET peptide cleavage; inhibition, % at 6.95 µM; 370,000 tested, 0.83% active;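 active means inhibition above the mean of compounds lying between control limits plus 3 SD, set per campaign, cut at about 8.5% in these data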
proKLK7 act: activates the human kallikrein-7 zymogen; purified proKLK7, EDANS-DABCYL substrate fluorescence; 100% is mature enzyme control, 0% vehicle; AID 652039; 370,000 tested, 0.9% active; activation, % at 7 µM; P49862;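 active means activation above the mean of all tested compounds plus 3 SD, computed per campaign excluding outliers beyond control limits, cut at about 13% in these data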
CendR NRP1 mod: alters CendR peptide binding to human NRP-1 | 360,000 tested, 0.85% active | FAM-RPARPAR peptide binding to NRP-1, fluorescence polarization | AID 602438 | inhibition, % at 25 µM | O14786;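 active means inhibition or corrected inhibition above about 18%, plus a signal ratio from 0.5 to 1.5, limit read from the data, passing the limit was not always enough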
ADAM10 inh: inhibitors of human ADAM10. recombinant ADAM10, EDANS/DABCYL FRET peptide cleavage, 3 h. inhibition, % at 7 µM. 370,000 tested, 0.62% active. AID 720582;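 active means inhibition above a per-campaign cutoff equal to the mean of compounds falling between control-based bounds plus 3 SD, cut at about 20% in these data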
KLK7 act conf: proKLK7 activation, confirmation | activation, % at 7 µM | purified proKLK7, EDANS-DABCYL substrate fluorescence; scaled: vehicle 0, mature enzyme 100 | shares compounds with proKLK7 act | 3,200 tested, 68% active;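 active means activation, as change over the incubation, above the mean of all tested compounds plus 3 SD, cut at about 13% in these data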
EDANS interfere: optically interferes with EDANS-DABCYL signal, flagging KLK7 hits | shares compounds with proKLK7 act | EDANS-DABCYL substrate fluorescence interference, no enzyme, 4 h; solvent 0%, active enzyme control 100% | activation, % at 7 µM | 3,200 tested, 80% active | AID 686952;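 active means activation above the all-compound mean plus 3 SD, ignoring values outside control-based bounds, cut at about 4.8% in these data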;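 further: value is the 4 h activation minus the activation read at time zero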
EDANS interf: counter-screen for kallikrein-7 activators: EDANS-DABCYL interference, dose response. shares compounds with proKLK7 act. EDANS-DABCYL peptide fluorescence interference, no enzyme. 250 tested, 20% active. EC50, µM;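 active means compounds that raise the fluorescence signal in this interference counterscreen, with EC50 at or below 10 µM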;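 further: intact quenched peptide substrate alone read at 355 nm excitation and 520 nm emission; signal is fluorescence gain from T0 to T4 after four hours at room temperature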
Each line names hits and unclear results; the compound was inactive in the other large screens (follow-up assays come after a bar, where shown).

CCC(NC(=O)Cc1c(C)c2c(cc(C)c3c(C)c(C)oc32)oc1=O)C(=O)O (stereo not given)	proKLK7 act 23 | KLK7 act conf 16 | EDANS interfere inactive | EDANS interf inactive
CC(C)OCCCNC(=O)c1cc(-c2cccs2)nc2ccccc12	proKLK7 act 14.6 | KLK7 act conf 12.6 | EDANS interfere 13.1
N=C1/C(=C/c2cccn2Cc2ccc(F)cc2)C(=O)N=C2SC=CN12	proKLK7 act 28 | KLK7 act conf inactive | EDANS interfere 5.6
CCOc1ccc(NC(=O)C2CC(=O)N(C)C(=Nc3ccc4c(c3)OCO4)S2)cc1 (stereo not given)	none
COc1ccccc1/C=N/NC(=O)c1c(-c2ccccc2)noc1C	none
Cc1ccc(-c2c(C#N)c(N)n(-c3ccc(C)cc3)c(=O)c2C#N)cc1	proKLK7 act 21 | KLK7 act conf 187 | EDANS interfere 270
CSC[C@H](NC(=O)COc1cc2c(c3oc(=O)cc(C)c13)CCC(C)(C)O2)C(=O)O	proKLK7 act 24 | KLK7 act conf 60 | EDANS interfere 64
COc1cccc(-c2ncc3ccccc3c2COC(=O)c2ccc(Br)cc2)c1	none
Cc1ccc(S(=O)(=O)N2CCN(C(=O)COC(=O)COc3ccc(Br)cc3)CC2)c(C)c1	none
COc1ccc(NC(=O)C(C)N2c3cccc4cccc(c34)S2(=O)=O)cc1 (stereo not given)	none
COc1ccc(C2Nc3ccccc3C(=O)N2Cc2ccccc2)cc1COc1ccc(NC(C)=O)cc1 (stereo not given)	none (no result: proKLK7 act, CendR NRP1 mod)
Cc1ccc(-n2c(Cc3cccs3)nnc2SCc2ccc(Br)cc2)cc1	none (no result: CendR NRP1 mod)
O=C(NC1CCCCN(Cc2cccc(Cl)c2)C1=O)c1c(F)cccc1F (stereo not given)	none (no result: CendR NRP1 mod)
CNc1nc(-c2ccccc2)cc(C)c1S(C)(=O)=O	proKLK7 act 20 | KLK7 act conf inactive | EDANS interfere inactive
CCC(=O)Oc1ccc2c(c1)O/C(=C\c1ccco1)C2=O	proKLK7 act 51 | KLK7 act conf 478 | EDANS interfere 467
COC(=O)[C@]12C[C@H](CC(=O)NCc3ccc(OC)c(OC)c3)C(=O)N(Cc3ccccc3)C1=C[C@H](C1CCCC1)O[C@@H]2C	none (no result: CendR NRP1 mod)
Cc1ccc2[nH]c(=O)c3cc(C(=O)NCCN4CCN(C)CC4)sc3c2c1	proKLK7 act 17 | KLK7 act conf inactive | EDANS interfere inactive
CNS(=O)(=O)c1ccc(C(=O)NCC(=O)NCC2COc3ccccc3O2)cc1 (stereo not given)	none
COc1ccc(OC)c2c(N3CCN(C)CC3)cc(C(F)(F)F)nc12	proKLK7 act 13.2 | KLK7 act conf inactive | EDANS interfere 15.0
O=C(Nc1ccc2c(c1)OCO2)OC1CCC12CCC(c1ccccc1)CC2 (stereo not given)	none (no result: CendR NRP1 mod)
O=C(CN1C(=O)NC2(CCCC2)C1=O)Oc1ccc2ccc(=O)oc2c1	proKLK7 act 67.0 | KLK7 act conf 63.1 | EDANS interfere 71.6
COc1ccccc1-c1nnc(SC2CCc3ccccc3NC2=O)s1 (stereo not given)	proKLK7 act 13 | KLK7 act conf inactive | EDANS interfere 6.3
COc1ccc(-c2cc(=O)oc3c(C)c(O)c(CN(C)C)cc23)cc1	proKLK7 act 14 | KLK7 act conf inactive | EDANS interfere inactive
O=C(Nc1ccc(F)cc1)Nc1ccccc1F	none
CN(C)CC(=O)N[C@@H]1C[C@@H]2O[C@@H](CO)CC[C@@H]2O[C@@H]1CCc1ccc(C#Cc2ccccc2)cc1	none (no result: CendR NRP1 mod)
Nc1ccc(-c2ncc(-c3ccccc3)o2)cc1	proKLK7 act 21.3 | KLK7 act conf inactive | EDANS interfere inactive
CN1CCN(CCCNC(=O)c2ccc3c(c2)N(Cc2ccc(F)cc2)CCS3)CC1	proKLK7 act 76.2 | KLK7 act conf inactive | EDANS interfere inactive
COc1ccc(-c2c(Cc3ccccc3)nc(NC(=O)c3ccccc3)n2Cc2ccccc2)cc1	none (no result: CendR NRP1 mod)
COc1cc(C)cc2oc(=O)c(CC(=O)N3CCN(C(=O)C4COc5ccccc5O4)CC3)c(C)c12 (stereo not given)	none
CN1CCN(C(=O)c2cnn3c(C(F)(F)F)cc(-c4cccs4)nc23)CC1	proKLK7 act 19 | KLK7 act conf 29 | EDANS interfere 25
Cc1ccc2nc(-c3ccc(SCC(=O)O)nc3)[nH]c2c1	proKLK7 act 16.2 | KLK7 act conf 22.7 | EDANS interfere 27.0
Cc1cccc(C=Nc2ccccc2C(N)=O)c1	proKLK7 act 13 | KLK7 act conf 28 | EDANS interfere 22 | EDANS interf inactive
CCc1cc(=O)oc2cc(C)cc(OCC(=O)C(C)(C)C)c12	none
CC(=O)Oc1ccc2c(C)c(CC(=O)N3CCN(C(=O)C4COc5ccccc5O4)CC3)c(=O)oc2c1C (stereo not given)	proKLK7 act 154.7 | KLK7 act conf 343.6 | EDANS interfere 368.1
O=C(NN1CCOCC1)c1cc(-c2ccccc2)nc2ccccc12	none
CCOc1ccccc1C1C2=C(COC2=O)Nc2cc3c(cc21)OCO3 (stereo not given)	proKLK7 act 16.1 | KLK7 act conf inactive | EDANS interfere inactive
Cc1ccc(-c2nnc(SCC(=O)Nc3ccc(F)cc3F)n2Cc2ccco2)cc1	none (no result: CendR NRP1 mod)
CCSC1=C(C#N)C(c2ccccc2Cl)C(C(=O)c2cccs2)C(O)(C(F)(F)F)N1 (stereo not given)	none
COC(=O)c1ccccc1NS(=O)(=O)c1ccc(F)cc1	none
CN(CCc1ccccn1)C(=O)c1ccc2c(c1)ncn2C1CCCCC1	none (no result: CendR NRP1 mod)
CC(C)CNC(=O)OCc1cn(Cc2ccc(Cl)cc2)nn1	none (no result: CendR NRP1 mod)
CC(C)Oc1ccc(CSc2ncn[nH]2)cc1	none
CCOC(=O)Cn1cc(CN2C(C(=O)OC)CN(Cc3ccc(OC)cc3)CCS2(=O)=O)nn1 (stereo not given)	none (no result: CendR NRP1 mod)
CC(C)CCNC(=O)c1cc(-c2ccco2)nc2ccccc12	proKLK7 act 12.8 | KLK7 act conf inactive | EDANS interfere inactive
COCCN(C(=O)Cc1cccs1)c1nnc(-c2ccncc2)s1	proKLK7 act 17.3 | KLK7 act conf 40.0 | EDANS interfere 42.2
Cc1cc(=O)oc2cc(NS(=O)(=O)c3ccccc3)ccc12	proKLK7 act 66.6 | KLK7 act conf 76.3 | EDANS interfere 76.3
COc1cc2c(cc1OC)/C(=C/C(=O)N1CCOCC1)NC(C)(C)C2	proKLK7 act 60 (no result: CendR NRP1 mod) | KLK7 act conf inactive | EDANS interfere 13
